PubChem BioAssay AID1159580 (chemical genetic matrix, 2015)
Where “and” joins values, the source holds several entries; their conditions need not be identical. Identical values can stand only once. The whole screen tested about 5,500 compounds, of which about 2,000 (36%) were called active. About 18% were inconclusive and are not listed. No stated cut-off is given here; in the data, active means normalized growth mostly below about 0.91 (no sharp cut-off); inconclusive means no clear call, values can overlap the other calls; inactive means mostly above about 0.92. This is one part of the list.

Experiment: chemical genetic growth profiling, strain panel (AID 1159580);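 further: tested at 20 µM; growth read once vehicle control cultures reached saturation at 30 °C; 1 = growth at the plate median or of vehicle wells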
Details: S. cerevisiae deletion strains, growth OD

Measured: normalized growth

C=C[C@@H](C1=CC(=O)C(OC)=C(OC)C1=O)c1ccccc1
0.892 (inactive) and 0.782 (active): locus YJL095W, strain BCK1, stronger effect = lower value
active: locus YAL021C, strain ccr4, stronger effect = lower value 0.899 | locus YAL026C, strain drs2, stronger effect = lower value 0.405 | locus YAL030W, strain snc1, stronger effect = lower value 0.825 | locus YBL061C, strain skt5, stronger effect = lower value 0.859 | locus YBR009C, strain hhf1, stronger effect = lower value 0.273 | locus YBR021W, strain FUR4, stronger effect = lower value 0.516 | locus YBR023C, strain chs3, stronger effect = lower value 0.816 | locus YBR231C, strain swc5, stronger effect = lower value 0.742 | locus YBR279W, strain paf1, stronger effect = lower value 0.703 | locus YCL011C, strain gbp2, stronger effect = lower value 0.307 | locus YCL016C, strain dcc1, stronger effect = lower value 0.581 | locus YCL069W, strain vba3, stronger effect = lower value 0.45 | locus YCR088W, strain abp1, stronger effect = lower value 0.911 | locus YDL035C, strain GPR1, stronger effect = lower value 0.277 | locus YDL192W, strain arf1, stronger effect = lower value 0.266 | locus YDR137W, strain rgp1, stronger effect = lower value 0.694 | locus YDR150W, strain NUM1, stronger effect = lower value 0.61 | locus YDR162C, strain NBP2, stronger effect = lower value 0.0631 | locus YDR297W, strain sur2, stronger effect = lower value 0.802 | locus YDR318W, strain mcm21, stronger effect = lower value 0.181 | locus YDR334W, strain swr1, stronger effect = lower value 0.472 | locus YDR388W, stronger effect = lower value 0.827 | locus YDR392W, strain spt3, stronger effect = lower value 0.146 | locus YDR502C, strain sam2, stronger effect = lower value 0.665 | locus YEL003W, strain gim4, stronger effect = lower value 0.553 | locus YEL061C, strain CIN8 (second series), stronger effect = lower value 0.642 | locus YER015W, strain faa2, stronger effect = lower value 0.588 | locus YER155C, strain BEM2 (second series), stronger effect = lower value 0.413 | locus YER167W, strain BCK2, stronger effect = lower value 0.252 | locus YFR010W, strain ubp6, stronger effect = lower value 0.869 | locus YGL086W, strain mad1, stronger effect = lower value 0.142 | locus YGL173C, strain kem1, stronger effect = lower value 0.632 | locus YGL227W, strain vid30, stronger effect = lower value 0.473 | locus YGL240W, strain doc1, stronger effect = lower value 0.723 | locus YGL248W, strain PDE1, stronger effect = lower value 0.125 | locus YGL253W, strain hxk2, stronger effect = lower value 0.838 | locus YGR078C, strain PAC10, stronger effect = lower value 0.0851 | locus YGR135W, strain pre9, stronger effect = lower value 0.306 | locus YGR252W, strain gcn5, stronger effect = lower value 0.369 | locus YHR013C, strain ard1, stronger effect = lower value 0.507 | locus YHR027C, strain rpn1, stronger effect = lower value 0.775 | locus YHR030C, strain SLT2, stronger effect = lower value 0.0586 and 0.753 | locus YHR094C, strain hxt1, stronger effect = lower value 0.782 | locus YHR129C, strain ARP1, stronger effect = lower value 0.212 | locus YHR142W, strain chs7, stronger effect = lower value 0.603 | locus YHR200W, strain rpn10, stronger effect = lower value 0.788 | locus YIL066C, strain RNR3, stronger effect = lower value 0.148 | locus YIL073C, strain SPO22, stronger effect = lower value 0.341 | locus YIL125W, strain kgd1, stronger effect = lower value 0.919 | locus YJL092W, strain hpr5, stronger effect = lower value 0.883 | locus YJL095W, strain BCK1 (second series), stronger effect = lower value 0.468 | locus YJL115W, strain asf1, stronger effect = lower value 0.82 | locus YJL164C, strain tpk1, stronger effect = lower value 0.376 | locus YJL166W, strain qcr8, stronger effect = lower value 0.245 | locus YJL168C, strain set2, stronger effect = lower value 0.881 | locus YJR066W, strain TOR1, stronger effect = lower value 0.716
inactive: locus YBR171W, strain sec66, stronger effect = lower value 0.996 | locus YBR229C, strain ROT2, stronger effect = lower value 0.989 | locus YCL029C, strain bik1, stronger effect = lower value 0.968 | locus YDL005C, strain med2, stronger effect = lower value 1 | locus YDL040C, strain nat1, stronger effect = lower value 1.01 | locus YDL074C, strain BRE1, stronger effect = lower value 0.962 | locus YDL101C, strain DUN1, stronger effect = lower value 0.97 | locus YDL185W, strain tfp1, stronger effect = lower value 0.945 | locus YDR001C, strain nth1, stronger effect = lower value 0.997 | locus YDR069C, strain doa4, stronger effect = lower value 0.995 | locus YDR101C, strain arx1, stronger effect = lower value 0.998 | locus YDR159W, strain sac3, stronger effect = lower value 1.02 | locus YDR195W, strain ref2 1.09 | locus YDR335W, strain msn5, stronger effect = lower value 0.977 | locus YEL037C, strain rad23, stronger effect = lower value 0.952 | locus YER016W, strain bim1, stronger effect = lower value 0.999 | locus YER110C, stronger effect = lower value 0.97 | locus YER111C, strain swi4, stronger effect = lower value 0.994 | locus YER155C, strain BEM2, stronger effect = lower value 0.985 | locus YGL078C, strain dbp3, stronger effect = lower value 0.966 | locus YGL167C, strain pmr1, stronger effect = lower value 0.972 | locus YHR079C, strain IRE1 (second series), stronger effect = lower value 0.96 | locus YHR079C, strain IRE1, stronger effect = lower value 0.888 | locus YIR030C, strain dcg1, stronger effect = lower value 0.967 | locus YJL129C, strain trk1, stronger effect = lower value 0.978 | locus YJL134W, strain LCB3, stronger effect = lower value 0.986 | locus YJL154C, strain vps35, stronger effect = lower value 1.01 | locus YJL187C, strain SWE1 (second series), stronger effect = lower value 0.977
